Drawing on PubChem BioAssay AID493008 (The Scripps Research Institute Molecular Screening Center, 2010), this text covers activation for 64 compounds.

SMILES strings stand for the structures. In all, about 340,000 compounds went through this assay and about 800 (0.24%) were called active. This excerpt belongs to a sample that is enriched for actives. A number with no mark means an inactive call.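 Rule for the calls: active = activation above the mean over all tested compounds plus 3 SD (cut at about 30% in these data); inactive = the rest.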

This assay addresses Troponin I, cardiac muscle (Homo sapiens) + Troponin T, cardiac muscle (Homo sapiens) + Troponin C, slow skeletal and cardiac muscles (Homo sapiens) (UniProt P19429+P45379+P63316). The experiment in a line: cardiac RTF calcium sensitivity activators, primary screen, biochemical, IANBD-TnC fluorescence, EC20 calcium (AID 493008).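 Note: rise in fluorescence read as greater calcium sensitivity of cardiac thin filaments.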 The following applies: IANBD-labeled TnC RTF fluorescence at EC20 calcium; at 7.2 µM; active compounds read high; 0% EC20 calcium, 100% full calcium.
On to `O=S(=O)(NCCc1ccc(Cl)cc1)c1cccs1`, for which the activation is -0.86%.
In the case of `CN1C(=O)c2cccc3c(N)ccc(c23)C1=O`, the activation is 1160% (active).
The same measure for `COc1ccc(CN(C)C(=S)Nc2ccc(Cl)cc2Cl)cc1`: 5.9%.
The same measure for `CC1CCCCC12NC(=O)N(CC(=O)OCc1c(F)cccc1Cl)C2=O` (centres undefined): -6.16%; for `ClC1(Cl)CC1CSc1ncn[nH]1` (centres undefined): 2.22%; for `C=CCNc1nnc(SCC(=O)N2CCCCC2)c2ccccc12`: 33.8% (active).
Turning to `O=c1cc(N2CCCCC2)c(-c2ccccc2)nn1Cc1cccc(F)c1`, the activation is -0.45%.
In the case of `Cc1ccc(C(=O)N/C(=C/c2ccco2)C(=O)NCCc2c[nH]c3ccccc23)cc1C`, the activation is -3.2%.
For the compound `Cc1ccc2oc(=O)ccc2c1`, the activation is -3.77%.
Then `Nc1nc(SCC(=O)N2CCN(S(=O)(=O)c3ccc(Cl)cc3)CC2)n[nH]1`, with 11.6%; and `OC1CCCN(c2ncnc3c2nnn3Cc2c(F)cccc2Cl)C1` (centres undefined), with 6.74%; and `Cc1nc([N+](=O)[O-])cn1CC(=O)Nc1ccc(Cl)cc1`, with 0.6%.
As for `S=C(Nc1ccccc1)Nc1ccc2ccccc2c1`, the activation was -10.4%.
Then `COCCCNC(=O)C1CCN(c2ccc(N3CCOCC3)nn2)CC1`, with 1.09%; and `Cc1ccc(-c2nn(-c3ccccc3)cc2/C=C2\SC(=S)N(CCCCCC(=O)O)C2=O)o1`, with 48.1% (active); and `CCN1/C(=C\c2ccc3ccccc3[n+]2CC)Sc2cc(C)ccc21`, with 38.1% (active).
Consider `CN1C(=O)/C(=C/C=C2\SCCN2C)OC1=S`, for which the activation is 34% (active).
With `Cc1ccc(CS(=O)(=O)CCC(=O)NC2CC2)cc1`, the activation is -1.46%.
For `O=C(NC1=CC(=O)c2ccccc2C1=O)c1ccccc1`, the activation is -2.47%.
Then `CCCNC(=O)C(=O)Nc1cc2c3c(c1)CCC(=O)N3CCC2`, with -3.33%; and `N#C/C(=C/c1ccc(N2CCCCC2)o1)C(=O)NCCc1c[nH]c2ccccc12`, with 98.5% (active); and `CC(=O)c1cc2c(cc1NC(=O)Cn1nc(-c3ccc(F)cc3)ccc1=O)OCO2`, with 1.13%.
For `COc1ccc(-c2cc(C(=O)N3CCN(c4ccc(F)cc4)CC3)no2)cc1`, the activation was -6.29%.
`O=C(NC(Cc1c[nH]c2ccccc12)C(=O)N/N=C/c1ccc(Br)cc1)c1cccs1` (centres undefined): the activation was -5.25%.
Then `C=CCNc1nnc(C)c2ccccc12`, with 6.46%; and `Nc1ccc2nc3c(=O)[nH]c(=S)[nH]c3nc2c1`, with 266% (active); and `Cc1cccc(NC(=O)CN2CCN(CC(=O)NCC3(N4CCCCC4)CCCCC3)CC2)c1C`, with -1.57%.
For the compound `Cc1cc(C)c(/C=C2\C(=O)Nc3ccccc32)[nH]1`, the activation is 149% (active).
Regarding `COc1ccc(/C=C/C(=O)OCC(=O)NC2CCCCCC2)cc1OC`, the activation was -4.52%.
Then `CCCN(CCC)C(=O)C1c2ccccc2Oc2ccccc21`, with 98.3% (active); and `C[C@H](NC(=O)c1ccccc1Cl)C(=O)OCCOc1cccc(Cl)c1`, with 1.17%.
On to `Cc1ccc(C(=O)O)c(NC=O)c1OCc1ccccc1`, for which the activation is -0.38%.
In the case of `Cc1cccc(N(C(=O)Cc2cccs2)C(C(=O)NC2CCCC2)c2ccsc2)c1` (centres undefined), the activation was 2.2%.
Then `CCN(CC)c1ccc2oc(=O)c(C)nc2c1`, with 59.9% (active).
With `COC(=O)C[n+]1cccc2ccccc21`, the activation was 58.3% (active).
Take `Cc1ccc(CNC(=O)c2ccc3c(c2)S(=O)(=O)c2ccccc2C3=O)cc1`: the activation is -0.11%.
With `CN(O)C(=S)c1ccccc1`, the activation was -1.46%.
Consider `CCCCC(CC)CNCc1cccn1CCN1CCOCC1` (centres undefined), for which the activation was -0.42%.
The same measure for `COc1ccc(N2CC(C(=O)N[C@@H](C)C(=O)N3CCCCC3)CC2=O)cc1` (some centres undefined): 2.39%; for `CC1CCN(c2c(NCc3ccc(C(=O)NCc4ccccc4)cc3)c(=O)c2=O)CC1`: 13.9%; for `Cc1ccc2nc(SCC(=O)N3CCN(c4ccccc4)CC3)nc(=O)n2c1`: -2.94%.
Then `CC1(C)Cc2nc3sc4c(SCC(=O)NC(c5ccccc5)c5ccccc5)ncnc4c3cc2CO1`, with -4.73%.
The same measure for `COc1ccc(CNC(=O)COC(=O)C2=Cc3ccccc3OC2)cc1`: -9.53%; for `COCc1cc(=O)[nH]c2cc(NC(=O)C(F)(F)F)c(C)cc12`: -3.59%.
Regarding `Cc1ccc(C2=CSC3=NS(=O)(=O)CCN23)cc1C`, the activation was 13.6%.
As for `O=C(Cn1cnc2ccccc21)Nc1ccccc1-c1ccccc1`, the activation is -3.39%.
For the compound `COc1ccc(C(CNCC(=O)Nc2ccccc2F)N(C)C)cc1` (centres undefined), the activation is -1.39%.
Then `COc1cc(S(=O)(=O)N2CCN=C2c2ccccc2)ccc1Cl`, with -3%; and `O=C(c1cc2sccc2n1Cc1ccc(F)cc1)N1CCc2ccccc21`, with -0.47%.
Then `Cc1ccnc(N2CCN(C(=O)CSc3nc4ccccc4nc3N3CCCCC3)CC2)c1`, with 0.05%; and `COc1ccc(-c2onc3ccc(C(C)=O)cc23)cc1`, with 42.2% (active).
With `Cc1ccc(-c2noc(C3CCCN(C(=O)c4cccc(Cl)c4)C3)n2)o1` (centres undefined), the activation was -2.07%.
Turning to `CCc1ccc2ncc(C(=O)c3ccccc3)c(N3CCOCC3)c2c1`, the activation is 6.46%.
For `CCOc1ccc(N(CC(=O)NCCOc2ccccc2OC)S(=O)(=O)c2ccccc2)cc1`, the activation is 2.75%.
The same measure for `Cc1ccc(/C=C2/SC(=S)N(CCC(=O)NCCCN3CCOCC3)C2=O)cc1`: 2.69%; for `Cc1cccc(C)c1NC(=O)CCCSc1nnc(-c2ccco2)n1-c1ccccc1`: -3.75%.
`CCCCNC(=O)Nc1c(C)cc(SC#N)cc1C`: the activation is -8.62%.
Then `CC1CCCN(S(=O)(=O)c2ccc(-c3ccc(=O)[nH]n3)o2)C1` (centres undefined), with 0.69%; and `COc1ccc(C(=O)COC(=O)C(O)c2ccccc2)c(OC)c1` (centres undefined), with 3.19%.
Then `CCn1cc(C(=O)N[C@@H](C)C(=O)NCCO)c(=O)c2cc3c(cc21)OCO3`, with 0.57%; and `C[n+]1ccc(/C=C/c2c[nH]c3ccccc23)cc1`, with 154% (active).
The same measure for `COc1ccc(OC)c(CCNC(=O)c2nn(C)c3c2CS(=O)(=O)c2ccccc2-3)c1`: -2.91%; for `COc1ccc(C2c3ccc(O)cc3Oc3ncn(CCCO)c(=N)c32)cc1OC` (centres undefined): 91.1% (active).
`Cc1ccsc1-c1cc(C(=O)O)c2c(ccc3ccccc32)n1`: the activation is 2.92%.
